The other results are listed elsewhere or left out. Calls of active or inactive are those of the source. No stated cut-off is given here; in the data, active means activation above about 4%; inactive means the rest.
test system: Methionine sulfoxide reductase A (Bos taurus); assay: bovine MsrA activators, retest, confirmation, biochemical, absorbance, HTS (AID 602270); details: purified bovine MsrA, absorbance read-out; at 10.6 µM; hits give high values;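 further: enzyme coupled to thioredoxin and thioredoxin reductase with NADPH; 0% = vehicle wells and 100% = reference activator wells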

| Structure (SMILES) | activation |
| --- | --- |
| CSCCC1NC(=O)N(CC(=O)Nc2cccc(S(=O)(=O)N3CCCCCC3)c2)C1=O (centres undefined) | -0.9% (inactive) |
| O=C(OCC(=O)N1CCN(c2ccccc2)CC1)c1ccc([N+](=O)[O-])s1 | 3.98% (active) |
| COc1ccccc1-n1cn[nH]c1=S | -0.06% (inactive) |
| Cn1nnnc1SCC(=O)N1CCN(Cc2ccccc2)CC1 | -1.94% (inactive) |
| CCc1ccc(NC(=O)CSc2nnc(-c3cnccn3)n2Cc2ccco2)cc1 | -1.98% (inactive) |
| NC1=CC(=O)C(=O)c2cccnc21 | 5.78% (active) |
| Cc1noc(NS(=O)(=O)c2ccc(NC(=O)C34CCC(CC3)C4)cc2)c1C | -0.66% (inactive) |
| Cc1ccc(C)c(NC(=O)CSc2nnc(Cc3cccn3C)n2-c2ccc(F)cc2)c1 | 2.75% (inactive) |
| COc1cc(NC(=O)COC(=O)c2ccc([N+](=O)[O-])s2)cc(OC)c1OC | 4.75% (active) |
| S=c1[nH]nc(NCCc2ccccc2)s1 | 7.45% (active) |
| O=C(O)/C=C/c1cn(Cc2ccccc2)nc1-c1cccs1 | -1.62% (inactive) |
| O=C(CCN1CCN(c2ccccc2)CC1)NNC(=S)Nc1ccccc1 | -0.61% (inactive) |
| Cc1ccc(S(=O)(=O)n2nc(OC(=O)C(C)(C)C)cc2N)cc1 | -1.8% (inactive) |
| CCN(CC)CCCC(C)n1c2nc(=O)[nH]c(=O)c-2nc2cc(Cl)ccc21 (centres undefined) | 8.41% (active) |
| COc1ccc(C(CNC(=O)c2cc3c(s2)CCCC3)N2CCOCC2)cc1 (centres undefined) | 0.61% (inactive) |
| Cc1ccc(COC(=O)CN2C(=O)NC3(CCCC3)C2=O)cc1 | -1.66% (inactive) |
| O=C(O)C1CCCCC1C(=O)Nc1ccc(Cl)cc1 (centres undefined) | -0.71% (inactive) |
| O=C(O)c1ccccc1-c1ccccc1C(=O)Nc1cccc2ccccc12 | -1.68% (inactive) |
| O=C(O)Cc1ccc(NC(=O)C2CCCCC2C(=O)O)cc1 (centres undefined) | -1.24% (inactive) |
| O=C(c1ccco1)N1CCN(Cc2cccc(C(F)(F)F)c2)CC1 | -0.28% (inactive) |
| COc1ccc(Cl)cc1NS(=O)(=O)c1cccc(C(=O)NCC2CCCO2)c1 (centres undefined) | 2.13% (inactive) |
| CCN(CC(=O)Nc1ccccc1OC)C(=O)CC1CC2CCC1C2 (centres undefined) | 0.76% (inactive) |
| CCOc1cccc(-n2nnnc2-c2ccc(OC)cc2)c1 | -1.06% (inactive) |
| O=C(O)c1ccccc1NC(=O)c1ccccc1-c1ccccc1C(=O)O | -3.02% (inactive) |

From PubChem BioAssay AID602270 (The Scripps Research Institute Molecular Screening Center, 2012)
